Results published in PubChem BioAssay (NCATS).
Results filed as inconclusive are left out. Calls of active or inactive are those of the source. Unless noted, calls come from the whole dose curve; as a rule, active = well fitted curve in the direction sought with a large enough effect; inconclusive = small, poorly fitted or top-dose-only effect, or another doubt; inactive = no such curve, though single readings can be large; an effect the other way counts as inactive or inconclusive.

Legend:
[1] = target: Lysosomal acid glucosylceramidase (Homo sapiens) (UniProt P04062); experiment: Glucocerebrosidase-p2 (AID 348; in the data active = potency below about 10 µM; note: potency is the fitted concentration of half-maximal effect); details: purified GBA, blue fluorogenic substrate, 40 min
Chain of Lysosomal acid glucosylceramidase (Homo sapiens) (P04062 whole entry, looked up): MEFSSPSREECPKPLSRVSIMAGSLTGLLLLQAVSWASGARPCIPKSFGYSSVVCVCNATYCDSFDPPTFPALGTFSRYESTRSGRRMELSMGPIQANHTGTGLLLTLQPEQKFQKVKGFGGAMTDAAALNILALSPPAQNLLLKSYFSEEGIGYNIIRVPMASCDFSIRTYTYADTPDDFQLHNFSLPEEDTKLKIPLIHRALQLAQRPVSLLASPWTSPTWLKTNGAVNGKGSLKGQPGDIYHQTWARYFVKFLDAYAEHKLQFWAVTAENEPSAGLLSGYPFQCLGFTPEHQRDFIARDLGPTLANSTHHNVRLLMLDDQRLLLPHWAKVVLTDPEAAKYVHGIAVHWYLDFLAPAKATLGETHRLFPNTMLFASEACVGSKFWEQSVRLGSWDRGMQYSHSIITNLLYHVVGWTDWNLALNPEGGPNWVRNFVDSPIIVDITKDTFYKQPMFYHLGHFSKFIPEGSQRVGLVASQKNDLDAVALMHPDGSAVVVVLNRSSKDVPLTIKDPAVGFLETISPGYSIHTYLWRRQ
In short: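 Normal human glucocerebrosidase (0.2 nM) with blue fluorogenic substrate (80 uM final) in citrate/phosphate pH 5.9 with 10mM sodium taurocholate, 0.01% tween-20; 40 min RT, NaOH/glycine stop; fluorescence Ex 365/Em 440; AC50 from a titration from 0.6 nM upwards.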

[2] = AP1 Signaling Pathway (AID 357; active = well fitted curve in either direction with a large enough effect, not every such curve was filed as active;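 note: ME-180 reporter cells stimulated with EGF at its EC50 level; % is set by controls: 0 for no effect and ±100 for the full control effect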); details: ME-180 AP-1-bla reporter, EGF-induced, beta-lactamase ratio, 5 h; at 7.69 µM (top of the series) unless noted
In short: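 Read-out was the 460nm/530nm emission ratio (excitation 405nm) after CCF4 loading for 2.5 hours at room temperature. Cells carried an AP-1-driven beta-lactamase reporter, were stimulated with EC50 EGF plus compound for 5 hours, and AC50 values came from titrations.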

[3] = target: Glucocorticoid receptor (Homo sapiens) (UniProt P04150); experiment: GR-GFP Redistribution (AID 450;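 active = compounds whose dose series gives a full or clear partial fitted curve of increased nuclear translocation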; note: potency is the fitted concentration of half-maximal effect); details: U2OS GR-GFP nuclear translocation, laser cytometry, 2 h
Chain of Glucocorticoid receptor (Homo sapiens) (P04150 whole entry, looked up, the tested form may be a part): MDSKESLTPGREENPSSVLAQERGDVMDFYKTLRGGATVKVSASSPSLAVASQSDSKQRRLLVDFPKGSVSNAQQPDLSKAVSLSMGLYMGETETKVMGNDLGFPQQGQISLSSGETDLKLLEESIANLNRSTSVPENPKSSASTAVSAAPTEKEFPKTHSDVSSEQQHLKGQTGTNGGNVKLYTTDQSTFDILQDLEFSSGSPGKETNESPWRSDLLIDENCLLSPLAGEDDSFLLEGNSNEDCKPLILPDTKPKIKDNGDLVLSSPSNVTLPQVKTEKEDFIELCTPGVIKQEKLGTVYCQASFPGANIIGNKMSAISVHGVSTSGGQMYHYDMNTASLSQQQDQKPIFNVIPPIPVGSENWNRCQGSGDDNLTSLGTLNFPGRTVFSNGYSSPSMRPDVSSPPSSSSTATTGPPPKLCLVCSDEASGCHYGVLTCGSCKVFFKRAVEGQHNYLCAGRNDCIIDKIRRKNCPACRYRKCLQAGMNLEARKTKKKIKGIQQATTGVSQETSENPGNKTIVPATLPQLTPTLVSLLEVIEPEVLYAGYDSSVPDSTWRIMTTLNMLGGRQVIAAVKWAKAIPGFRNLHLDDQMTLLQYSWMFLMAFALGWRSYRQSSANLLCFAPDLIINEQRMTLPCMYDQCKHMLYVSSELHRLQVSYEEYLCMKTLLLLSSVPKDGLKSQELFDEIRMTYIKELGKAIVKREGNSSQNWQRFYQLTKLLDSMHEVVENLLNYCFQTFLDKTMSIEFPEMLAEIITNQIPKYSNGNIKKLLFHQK

[4] = target: Glucocorticoid receptor (Homo sapiens) (UniProt P04150); experiment: GR-EFC Redistribution (AID 451; calls by dose curve; note: potency is the fitted concentration of half-maximal effect); details: CHO-K1 GR-EFC translocation, beta-gal luminescence, 2 h
In short: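 CHO-K1 cells stably expressing nuclear-localized β-gal enzyme acceptor and GR fused C-terminally to the enzyme donor fragment; ligand-driven nuclear translocation restores β-gal by complementation. Compounds titrated up to 46 uM final, 2 h at 37 °C; luminescence read.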

[5] = target: Mitogen-activated protein kinase 10 (Mus musculus) (UniProt Q61831); experiment: JNK3 AlphaScreen Assay (AID 530; active = well fitted curve in either direction with a large enough effect, not every such curve was filed as active;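 note: kinase came from lysate of stimulated human HepG2 cells; signal reports phosphorylation of biotinylated GST-cJun 1-79 at Ser73 with 10 µM ATP; % is set by controls: 0 for no effect and ±100 for the full control effect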); details: JNK3 lysate, c-Jun phosphorylation; series mostly up to 57.1 µM
In short: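 Phosphorylation of biotinylated GST-cJun(1-79) at Ser73 is measured by AlphaScreen proximity luminescence. Enzyme is JNK3 in HepG2 lysates activated with interleukin-1beta and tumor necrosis factor alpha; ATP is 10 uM final.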

[6] = qHTS Assay for Identification of Small Molecule Agonists for Hypoxia Response Element Signaling Pathway (AID 914; active = well fitted activation curve with a large enough effect in the signal ratio, with a control signal flat, not every such curve was filed as active; the % refers to the signal ratio; note: potency is the fitted concentration of half-maximal effect); details: ME-180 HRE-bla reporter, beta-lactamase ratio, CoCl2, 17 h; activation: hits give high values
In short: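 qHTS titration; ME-180 HRE-bla cells; EC50 CoCl2 co-treatment, 17 h at 37 degrees Celsius; CCF4 dye, ex 405nm, em 460nm and 530nm; %Activity from ratio; AC50.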

[7] = Primary qHTS for small molecule stabilizers of the endoplasmic reticulum resident proteome: Secreted ER Calcium Modulated Protein (SERCaMP) assay (AID 1508630); details: SH-SY5Y GLuc-SERCaMP (Gaussia luciferase released on ER calcium loss) secretion, thapsigargin, luminescence; series mostly up to 38.4 µM; note: % is set by controls: 0 for no effect and ±100 for the full control effect
In short: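 The SH-SY5Y reporter protocol was run at 3 concentrations up to 38.3 uM (primary) or 11 concentrations (follow-up): 16 h compound, 100 nM thapsigargin for 4 h, then extracellular luciferase luminescence.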

[8] = target: Cytochrome P450 1A2 (Homo sapiens) (UniProt P05177); experiment: p450-cyp1a2 (AID 410; calls by dose curve; note: potency is the fitted concentration of half-maximal effect;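 for activity change, negative = inhibition: -100% = full effect of reference inhibitor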); details: recombinant CYP1A2, luciferin-ME demethylation, luminescence; series mostly up to 57 µM
Chain of Cytochrome P450 1A2 (Homo sapiens) (P05177 whole entry, looked up): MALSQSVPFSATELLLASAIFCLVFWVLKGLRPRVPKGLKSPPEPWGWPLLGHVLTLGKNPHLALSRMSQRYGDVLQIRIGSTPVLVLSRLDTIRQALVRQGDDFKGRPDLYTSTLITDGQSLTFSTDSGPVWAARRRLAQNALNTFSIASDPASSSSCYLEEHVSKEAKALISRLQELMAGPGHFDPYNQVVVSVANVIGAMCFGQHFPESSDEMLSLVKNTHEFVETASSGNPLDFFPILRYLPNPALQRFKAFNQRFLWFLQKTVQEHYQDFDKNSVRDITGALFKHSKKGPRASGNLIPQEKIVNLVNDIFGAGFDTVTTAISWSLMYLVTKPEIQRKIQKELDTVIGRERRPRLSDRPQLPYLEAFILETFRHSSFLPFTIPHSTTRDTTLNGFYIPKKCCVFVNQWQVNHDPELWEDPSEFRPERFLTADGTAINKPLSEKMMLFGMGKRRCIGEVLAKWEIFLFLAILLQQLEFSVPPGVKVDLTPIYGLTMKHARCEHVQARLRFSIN
In short: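 Luminescent demethylation readout: Luciferin-ME (100uM, equal to Km) turned over by 20nM CYP1A2 for 60 min at room temperature after NADPH regeneration addition, following 10 min compound preincubation. Normalization used 57 uM furafylline as full inhibition.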

[9] = NFAT Signaling Pathway (AID 444; active = well fitted curve in either direction with a large enough effect, not every such curve was filed as active;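 note: carbachol stimulus at about its EC50 of 1 µM final; % is set by controls: 0 for no effect and ±100 for the full control effect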); details: Jurkat NFAT-bla M1, carbachol, beta-lactamase ratio, 5 h; at 7.69 µM (top of the series) unless noted
In short: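 Jurkat cells carrying an NFAT-driven β-lactamase reporter and co-transfected muscarinic M1 receptor were treated with compound plus carbachol (1 uM final, an EC50 level) for 5 h at 37 °C. CCF4 loading followed for 1 h at RT; 460/530 nm ratio gave %activity.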

[10] = target: Cytochrome P450 3A4 (Homo sapiens) (UniProt P08684); experiment: qHTS Assay for Inhibitors and Substrates of Cytochrome P450 3A4 (AID 884); details: recombinant CYP3A4, Luciferin-PPXE luminescence; series mostly up to 57.1 µM; note: potency is the fitted concentration of half-maximal effect; nearly all actives have a fitted effect of over 50% in size
Chain of Cytochrome P450 3A4 (Homo sapiens) (P08684 whole entry, looked up): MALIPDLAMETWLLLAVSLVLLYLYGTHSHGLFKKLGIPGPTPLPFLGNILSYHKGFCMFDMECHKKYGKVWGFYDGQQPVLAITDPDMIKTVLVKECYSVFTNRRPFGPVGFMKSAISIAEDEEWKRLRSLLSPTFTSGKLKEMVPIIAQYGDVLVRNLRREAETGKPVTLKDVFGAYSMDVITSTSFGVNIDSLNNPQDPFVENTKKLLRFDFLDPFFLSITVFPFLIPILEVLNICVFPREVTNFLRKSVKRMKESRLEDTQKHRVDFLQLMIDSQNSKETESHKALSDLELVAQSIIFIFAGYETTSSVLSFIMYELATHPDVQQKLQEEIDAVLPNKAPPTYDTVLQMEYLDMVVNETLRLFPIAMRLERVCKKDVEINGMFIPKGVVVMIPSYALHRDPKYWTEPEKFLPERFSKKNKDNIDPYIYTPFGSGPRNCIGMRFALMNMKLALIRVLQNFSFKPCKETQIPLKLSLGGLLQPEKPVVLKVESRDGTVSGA
In short: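 Luminescent readout of luciferin produced by CYP3A4 (20 nM) dealkylation of Luciferin-PPXE, 25 uM (its KM). NADPH-driven reaction ran 60 min at RT after 10 min compound preincubation; data scaled to 57 uM ketoconazole as 100% inhibition.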

[11] = target: Cytochrome P450 3A4 (Homo sapiens) (UniProt P08684); experiment: qHTS Assay for Activators of Cytochrome P450 3A4 (AID 885); details: recombinant CYP3A4, Luciferin-PPXE luminescence, 60 min; series mostly up to 57.1 µM; note: nearly all actives have a fitted effect of over 65% in size
In short: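 Luminescent readout of luciferin formed from 25 uM Luciferin-PPXE (KM level) by 20 nM CYP3A4 in 200 mM KPO4, with 60 min NADPH-driven reaction at room temperature after 10 min compound exposure. Ketoconazole (57 uM) defined 100% inhibition.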

[12] = Stat Signaling Pathway (AID 446; active = well fitted curve in either direction with a large enough effect, not every such curve was filed as active); details: ME-180 (cervical carcinoma) SIE beta-lactamase reporter, IL-6 stimulated, 5 h; at 7.69 µM (top of the series) unless noted
In short: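 FRET read-out (405 nm excitation, 460/530 nm emission) of a beta-lactamase reporter under a STAT-inducible element in ME-180 cervical carcinoma cells. Cells with compound receive 40 pM IL-6 for 5 h. Values are normalised to AC90 stimulation and AC90 JAK-inhibitor controls.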

[13] = target: 3',5'-cyclic-AMP phosphodiesterase 4B (Homo sapiens) (UniProt Q07343); experiment: qHTS Assay for Inhibitors of PDE-IV (AID 607; active = well fitted activation curve with a large enough effect in the main read-out, with a control signal flat, not every such curve was filed as active; note: % of control where 0% means no effect); details: HEK293 ACTOne CNG channel cells, membrane potential fluorescence; series mostly up to 22.9 µM
Chain of 3',5'-cyclic-AMP phosphodiesterase 4B (Homo sapiens) (Q07343 whole entry, looked up): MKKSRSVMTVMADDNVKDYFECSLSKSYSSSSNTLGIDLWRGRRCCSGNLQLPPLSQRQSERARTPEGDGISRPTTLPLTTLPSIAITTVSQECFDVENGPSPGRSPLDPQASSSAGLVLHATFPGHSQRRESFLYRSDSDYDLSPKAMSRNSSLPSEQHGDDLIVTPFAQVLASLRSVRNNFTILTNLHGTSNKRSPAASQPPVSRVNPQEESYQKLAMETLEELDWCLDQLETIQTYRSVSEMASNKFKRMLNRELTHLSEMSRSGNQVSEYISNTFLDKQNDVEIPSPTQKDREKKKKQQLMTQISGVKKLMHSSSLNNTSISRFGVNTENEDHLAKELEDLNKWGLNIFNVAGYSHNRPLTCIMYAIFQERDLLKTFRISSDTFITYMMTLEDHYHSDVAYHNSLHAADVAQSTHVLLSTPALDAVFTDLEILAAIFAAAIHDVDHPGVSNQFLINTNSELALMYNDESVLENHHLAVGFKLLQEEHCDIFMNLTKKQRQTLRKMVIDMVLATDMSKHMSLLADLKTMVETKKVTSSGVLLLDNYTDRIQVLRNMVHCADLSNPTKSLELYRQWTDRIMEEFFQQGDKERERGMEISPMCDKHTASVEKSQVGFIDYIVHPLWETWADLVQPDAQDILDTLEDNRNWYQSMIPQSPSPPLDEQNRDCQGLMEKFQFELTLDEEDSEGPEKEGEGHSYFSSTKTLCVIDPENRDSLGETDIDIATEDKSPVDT
In short: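 Cell-based read-out of cAMP via a modified cyclic nucleotide-gated channel and membrane potential dye (535/590 nm) in HEK293 cells expressing PDE4 endogenously. Compounds tested up to 22.9 uM final; 100 uM RO 20-1724 reference.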

[14] = Confirmation and Secondary Assay for Modulators of Hemoglobin Beta Chain Splicing at IVS2 654 locus (AID 910); details: HeLa EGFP-654 splicing reporter, GFP fluorescence, 48 h; series mostly up to 38.3 µM;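 note: per-well total GFP intensity by laser scanning cytometry after 2-day treatment; % of control where 0% means no effect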
In short: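 HeLa cells stably carrying EGFP interrupted by mutant beta-globin IVS2-654 intron (CMV-driven) were treated with compound for 2 days at 37C; corrected splicing was scored as total peak GFP intensity per well (488 nm excitation, 500-520 nm emission).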

[15] = Confirmation and Secondary Assay for Modulators of Hemoglobin Beta Chain Splicing at IVS2 705 locus (AID 930); details: HeLa EGFP-705 splicing reporter, GFP fluorescence, 48 h; series mostly up to 38.3 µM;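 note: HeLa cells stably expressing the EGFP-705 splicing reporter; GFP fluorescence per well restored by corrected splicing of the IVS2-705 intron in EGFP; % of control where 0% means no effect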
In short: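 Secondary splice-site specificity test uses HeLa expressing CMV-driven EGFP interrupted by IVS2-705; cells were treated 2 days at 37C with 500 nM antisense PNA as positive control.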

[16] = target: Cytochrome P450 2C9 (Homo sapiens) (UniProt P11712); experiment: qHTS Assay for Inhibitors and Substrates of Cytochrome P450 2C9 (AID 883); details: recombinant CYP2C9, luciferin-H luminescence, 60 min; series mostly up to 57.1 µM; note: nearly all actives have a fitted effect of over 60% in size; note: potency is the fitted concentration of half-maximal effect
Chain of Cytochrome P450 2C9 (Homo sapiens) (P11712 whole entry, looked up): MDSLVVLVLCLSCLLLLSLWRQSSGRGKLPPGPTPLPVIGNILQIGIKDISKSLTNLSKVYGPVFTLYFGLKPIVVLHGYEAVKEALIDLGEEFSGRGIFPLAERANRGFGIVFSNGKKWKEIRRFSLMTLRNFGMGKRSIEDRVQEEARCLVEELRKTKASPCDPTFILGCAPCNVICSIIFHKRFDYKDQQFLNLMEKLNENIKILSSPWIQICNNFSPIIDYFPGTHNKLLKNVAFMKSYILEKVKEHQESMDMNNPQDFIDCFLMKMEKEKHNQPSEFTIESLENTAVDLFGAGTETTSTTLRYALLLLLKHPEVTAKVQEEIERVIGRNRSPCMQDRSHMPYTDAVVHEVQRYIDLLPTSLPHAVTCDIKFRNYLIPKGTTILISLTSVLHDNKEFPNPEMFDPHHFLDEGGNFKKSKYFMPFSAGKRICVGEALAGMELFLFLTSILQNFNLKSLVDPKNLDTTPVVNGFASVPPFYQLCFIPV
In short: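 Human CYP2C9 (10nM) hydroxylated Luciferin-H (100uM, at its KM) to luciferin in 25mM KPO4. Compound was preincubated 10 min at 37C, then NADPH regeneration started a 60 min reaction at 37C. Luminescence was read after detection reagent, normalized to 57uM sulphaphenazole.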

[17] = target: Cytochrome P450 2C19 (Homo sapiens) (UniProt P33261); experiment: qHTS Assay for Inhibitors and Substrates of Cytochrome P450 2C19 (AID 899); details: recombinant CYP2C19, luciferin-H EGE luminescence; series mostly up to 57.1 µM; note: potency is the fitted concentration of half-maximal effect; nearly all actives have a fitted effect of over 60% in size
Chain of Cytochrome P450 2C19 (Homo sapiens) (P33261 whole entry, looked up): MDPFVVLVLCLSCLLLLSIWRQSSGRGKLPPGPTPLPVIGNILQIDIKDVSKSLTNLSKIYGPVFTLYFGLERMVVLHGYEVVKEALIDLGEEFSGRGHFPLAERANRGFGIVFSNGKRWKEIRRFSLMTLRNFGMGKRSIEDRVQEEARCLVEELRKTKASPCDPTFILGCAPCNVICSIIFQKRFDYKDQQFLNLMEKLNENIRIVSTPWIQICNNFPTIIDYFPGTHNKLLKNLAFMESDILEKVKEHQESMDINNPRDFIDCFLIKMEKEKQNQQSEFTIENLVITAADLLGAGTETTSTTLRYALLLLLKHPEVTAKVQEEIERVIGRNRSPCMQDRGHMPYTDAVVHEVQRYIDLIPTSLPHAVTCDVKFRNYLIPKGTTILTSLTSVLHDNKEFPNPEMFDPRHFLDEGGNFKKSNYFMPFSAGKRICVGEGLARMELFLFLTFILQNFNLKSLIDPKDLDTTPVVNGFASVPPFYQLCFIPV
In short: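 Human CYP2C19 (5nM) with Luciferin-H EGE at 10uM (its KM) in 50mM KPO4 was preincubated with compound for 10 min at 37C. NADPH regeneration started a 60 min 37C reaction. Luciferin was read by luminescence, normalized to 57uM ketoconazole.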

[18] = target: Cytochrome P450 2D6 (Homo sapiens) (UniProt P10635); experiment: qHTS Assay for Inhibitors and Substrates of Cytochrome P450 2D6 (AID 891); details: recombinant CYP2D6, luciferin-ME EGE luminescence; series mostly up to 57.1 µM; note: potency is the fitted concentration of half-maximal effect; nearly all actives have a fitted effect of over 60% in size
Chain of Cytochrome P450 2D6 (Homo sapiens) (P10635 whole entry, looked up): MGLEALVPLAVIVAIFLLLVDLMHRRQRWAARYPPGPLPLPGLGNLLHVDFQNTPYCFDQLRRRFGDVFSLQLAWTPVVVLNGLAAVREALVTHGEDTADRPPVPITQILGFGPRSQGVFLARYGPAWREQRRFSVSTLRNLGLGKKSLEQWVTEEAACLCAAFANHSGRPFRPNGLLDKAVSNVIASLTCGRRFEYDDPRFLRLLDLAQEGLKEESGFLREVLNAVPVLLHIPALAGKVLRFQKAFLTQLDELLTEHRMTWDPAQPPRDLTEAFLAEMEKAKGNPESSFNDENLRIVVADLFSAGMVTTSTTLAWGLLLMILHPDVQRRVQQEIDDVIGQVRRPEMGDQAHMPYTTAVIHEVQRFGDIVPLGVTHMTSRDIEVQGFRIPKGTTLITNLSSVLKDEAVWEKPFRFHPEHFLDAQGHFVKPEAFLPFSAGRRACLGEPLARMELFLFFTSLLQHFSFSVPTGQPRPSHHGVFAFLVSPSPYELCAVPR
In short: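 Luminescent read-out of luciferin formed by 5 nM human CYP2D6 demethylating 30 uM Luciferin-ME EGE (Km level) over 60 min at room temperature after NADPH regeneration addition. Data normalized to full inhibition by 1.43 uM quinidine.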

CCNc1ncc2nc(-c3ccccc3)c(=O)n(-c3ccc(OC)cc3)c2n1
active: Potency [6] 3.16 µM
inactive: Potency [1] > 11.4 µM | activity change, negative = inhibition [2] 27.6% | Potency [3] > 9.22 µM | Potency [4] > 46 µM | Potency [5] | outcome [7]

COc1ccc(Oc2ncc3nc(-c4cccs4)c(=O)n(Cc4cccc(OC)c4)c3n2)cc1
active: Potency [10] 3.98 µM | Potency [6] 3.16 µM
inactive: Potency [1] > 11.4 µM | Potency [8] | activity change, negative = inhibition [9] -5.95% | Potency [3] > 9.22 µM | Potency [4] > 46 µM | Potency [11] | outcome [7]

c1ccc(Nc2ncnc3ccc(-c4cccnc4)cc23)cc1
inactive: Potency [1] > 11.4 µM | activity, negative = inhibition [12] 19.3% | Potency [3] > 46 µM | Potency [4] > 46 µM | Potency [5] | Potency [13] | Potency [11] | Potency [14] | outcome [15] | outcome [7]
active: Potency [8] 0.0794 µM | Potency [10] 2.51 µM

COc1cccc(Nc2ncc3nc(-c4ccc(F)cc4)c(=O)n(C[C@H]4CCCO4)c3n2)c1
inactive: Potency [1] > 11.4 µM | activity change, negative = inhibition [9] -9.67% | activity, negative = inhibition [12] -5.57% | Potency [3] > 9.22 µM | Potency [4] > 46 µM | Potency [5] | Potency [13] | outcome [7]

O=c1c(-c2cccs2)nc2cnc(Oc3cccc(Cl)c3)nc2n1C[C@H]1CCCO1
active: Potency [8] 3.16 µM | Potency [16] 3.16 µM | Potency [6] 3.16 µM
inactive: Potency [1] > 11.4 µM | Potency [3] > 9.22 µM | Potency [4] > 46 µM | Potency [13] | Potency [11] | outcome [7]

O=C(c1csnn1)N1CCC2(CCCN(c3ccc(-c4ccccc4)cc3)C2)CC1
inactive: Potency [1] > 11.4 µM | activity change, negative = inhibition [9] -15.8% | activity, negative = inhibition [12] 1.9% | Potency [4] > 46 µM | Potency [5] | Potency [13] | Potency [11] | outcome [7]
active: Potency [10] 7.94 µM

COc1ccc(-c2nc3cnc(N(C)C)nc3n(CCc3ccccc3)c2=O)cc1
inactive: Potency [1] > 11.4 µM | Potency [4] > 46 µM | Potency [13] | outcome [7]
active: Potency [8] 1.26 µM | activity, negative = inhibition [12] 121% [activator]

COc1ccc(-n2c(=O)c(-c3ccc(Cl)cc3)nc3cnc(N4CCOCC4)nc32)cc1
active: Potency [8] 15.8 µM | activity, negative = inhibition [12] 88.4% [activator] | Potency [6] 0.631 µM
inactive: Potency [1] > 11.4 µM | activity change, negative = inhibition [9] 23.6% | Potency [3] > 9.22 µM | Potency [4] > 46 µM | Potency [5] | Potency [13] | outcome [7]

O=C(c1ccncc1)N1CCC2(CC1)CN(c1ccc(-c3ccccc3)cc1)C2
inactive: Potency [1] > 11.4 µM | Potency [8] | activity change, negative = inhibition [9] 17.4% | activity, negative = inhibition [12] -19.8% | Potency [4] > 46 µM | Potency [5] | Potency [13] | Potency [11] | outcome [7]

O=C(Oc1ccccc1)N1CCC2(CCCN(c3ncccn3)C2)CC1
inactive: Potency [1] > 11.4 µM | activity change, negative = inhibition [9] -6.42% | activity, negative = inhibition [12] -23.6% | Potency [4] > 46 µM | Potency [13] | outcome [7]

Cc1cccc(CNc2cc(-c3ccc(N(C)C)cc3)ncn2)c1
active: Potency [8] 1 µM | Potency [10] 6.31 µM | Potency [17] 3.16 µM
inactive: Potency [1] > 11.4 µM | activity change, negative = inhibition [9] -5.57% | activity, negative = inhibition [12] -19.8% | Potency [4] > 46 µM | Potency [5] | Potency [13] | Potency [11] | Potency [14] | outcome [7]

COc1cccc(Cn2c(=O)c(-c3cccs3)nc3cnc(N4CCN(C)CC4)nc32)c1
active: Potency [8] 5.01 µM | activity change, negative = inhibition [9] 160% [activator]
inactive: Potency [1] > 11.4 µM | Potency [3] > 9.22 µM | Potency [4] > 46 µM | Potency [13] | Potency [16] | Potency [11] | outcome [7]

CCNc1ncc2nc(-c3ccccc3)c(=O)n(Cc3ccc(F)cc3)c2n1
active: Potency [8] 3.16 µM | activity, negative = inhibition [12] 82.9% [activator]
inactive: Potency [1] > 11.4 µM | Potency [3] > 9.22 µM | Potency [4] > 46 µM | Potency [13] | Potency [16] | Potency [11] | outcome [7]

O=S(=O)(c1ccccc1)N1CCC[C@@]2(CCN(C(c3ccccc3)c3ccccc3)C2)C1
inactive: Potency [1] > 11.4 µM | Potency [8] | activity change, negative = inhibition [9] -29.6% | activity, negative = inhibition [12] 13.8% | Potency [4] > 46 µM | Potency [5] | Potency [11] | outcome [7]
active: Potency [10] 3.16 µM | Potency [18] 0.631 µM

CCNc1ncc2nc(-c3cc(F)cc(F)c3)c(=O)n(Cc3cccs3)c2n1
active: Potency [8] 5.01 µM | activity, negative = inhibition [12] 135% [activator] | Potency [6] 0.794 µM
inactive: Potency [1] > 11.4 µM | Potency [3] > 9.22 µM | Potency [4] > 46 µM | Potency [5] | Potency [11] | outcome [7]

COc1cccc(Cn2c(=O)c(C)nc3cnc(OCc4ccccc4)nc32)c1
inactive: Potency [1] > 11.4 µM | activity change, negative = inhibition [9] -16.9% | activity, negative = inhibition [12] -3.44% | Potency [4] > 46 µM | Potency [5] | outcome [7]
